The list is not random: actives were taken first. Their share in the collection is about 2.9%.
MEKK2 WT-MEK5 = raises or lowers MEK5 binding to wildtype human MEKK2 PB1 domain; bead flow cytometry, Alexa488-MEK5 binding to MEKK2 WT; actives lie on both sides; Q9Y2U5; binding response (% of control), % at 10 µM; AID 1531; 1.1% of 290,000 active; in the data active = binding response below about 67% or above about 130%
CRFR2-BP antag = antagonists of CRF-binding protein/CRF-R2 receptor complex | 0.59% of 350,000 active | inhibition, % at 11.8 µM | HEK293 CRF-R2/CRF-BP, CRF-induced calcium fluorescence;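 active = inhibition of the ligand-induced calcium signal above about 50% at the single tested concentration, limit read from the data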
MEKK2 mut-MEK5 = signal of MEK5 binding to mutant human MEKK2 PB1 domain. 0.35% of 290,000 active. bead flow cytometry, Alexa488-MEK5 binding to MEKK2 mutant. percent response, % at 10 µM; in the data active = percent response above about 24%, passing the limit was not always enough
CRFR2-BP ag = CRF-BP/CRF-R2 complex agonism; HEK293 CRF-R2/CRF-BP, calcium dye fluorescence (FLIPR); percent of saturating CRF peptide response; activation, % at 13.2 µM; 0.46% of 350,000 active;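 active = activation of at least 50%, plus an integration ratio under a set limit after plate pattern correction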
MEKK3 PB1 HTS = MEKK3-MEK5 PB1 interaction, increase or decrease | binding response (% of control), % at 10 µM | 1.4% of 290,000 active | AID 1529 | bead-based flow cytometry, Alexa488-MEK5 binding to MEKK3; actives lie on both sides; 0 = blocked by unlabeled MEK5, 100 = vehicle | Q99759;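 active = binding response more than 3 SD above or below the average of its plate-row segment, actives on both sides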;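 note: Alexa488 bead fluorescence after subtracting the streptavidin-only scavenger bead signal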
Target sequence (Q99759 whole entry, looked up): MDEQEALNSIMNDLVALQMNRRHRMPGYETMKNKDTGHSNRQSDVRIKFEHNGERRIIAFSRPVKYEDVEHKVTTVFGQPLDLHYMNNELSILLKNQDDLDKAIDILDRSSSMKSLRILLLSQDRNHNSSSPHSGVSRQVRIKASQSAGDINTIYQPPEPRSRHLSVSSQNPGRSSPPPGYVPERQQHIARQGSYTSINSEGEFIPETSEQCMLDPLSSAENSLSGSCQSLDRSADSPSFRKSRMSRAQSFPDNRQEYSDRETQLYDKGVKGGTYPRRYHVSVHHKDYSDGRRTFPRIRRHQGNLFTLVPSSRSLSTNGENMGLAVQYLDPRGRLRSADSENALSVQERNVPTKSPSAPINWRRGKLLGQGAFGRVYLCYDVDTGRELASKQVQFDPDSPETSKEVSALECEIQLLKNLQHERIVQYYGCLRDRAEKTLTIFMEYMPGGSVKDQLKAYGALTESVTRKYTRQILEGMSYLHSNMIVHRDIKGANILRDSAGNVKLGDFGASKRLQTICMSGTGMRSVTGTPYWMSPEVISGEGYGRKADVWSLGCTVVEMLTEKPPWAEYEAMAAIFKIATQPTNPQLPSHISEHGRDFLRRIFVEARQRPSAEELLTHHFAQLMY
ABCB6 inh MLPCN = blocks the human ABCB6 transporter | 0.19% of 360,000 active | K562-ABCB6 porphyrin accumulation, flow cytometry, 1 h; stronger effect = lower value | fluorescence ratio to DMSO, % at 10 µM | Q9NP58;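 active = fluorescence ratio to DMSO below 75%, the collection mean minus 3 SD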;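 note: signal is porphyrin accumulated inside mitochondria; lower ratio means ABCB6 inhibition with less porphyrin fluorescence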
A number is an active result; ! = a repeat was not active.

`COc1ccc2[nH]c(C)c(CCNCc3cccnc3)c2c1` gave CRFR2-BP antag inactive, CRFR2-BP ag inactive and ABCB6 inh MLPCN inactive.
`Cc1cccc(N=C2c3cc([N+](=O)[O-])ccc3-c3c2cc([N+](=O)[O-])cc3[N+](=O)[O-])c1` gave CRFR2-BP antag inactive, CRFR2-BP ag inactive and ABCB6 inh MLPCN inactive.
Screening COc1cc2c(c(OC)c1OC)-c1ccc(OC)c(=O)cc1C(N)CC2 (centres undefined) returned CRFR2-BP antag inactive, CRFR2-BP ag inactive and ABCB6 inh MLPCN inactive.
CCN(C(=O)Oc1ccccc1)c1ccc(C(O)(C(=O)OC)C(F)(F)F)cc1 (centres undefined) was read as MEKK2 WT-MEK5 inactive, CRFR2-BP antag inactive, MEKK2 mut-MEK5 inactive, CRFR2-BP ag inactive, MEKK3 PB1 HTS inactive and ABCB6 inh MLPCN inactive.
`Cc1oc(-c2ccc(F)cc2F)nc1CN1C[C@@H]2C[C@@H](C1)c1cccc(=O)n1C2` gave MEKK2 WT-MEK5 inactive, CRFR2-BP antag inactive, MEKK2 mut-MEK5 inactive, CRFR2-BP ag inactive, MEKK3 PB1 HTS inactive and ABCB6 inh MLPCN inactive.
`CCCCn1c(O)c(C(CC)=Nc2ccc(OC)cc2OC)c(=O)[nH]c1=O` gave MEKK2 WT-MEK5 inactive, CRFR2-BP antag inactive, MEKK2 mut-MEK5 inactive, CRFR2-BP ag inactive, MEKK3 PB1 HTS inactive and ABCB6 inh MLPCN inactive.
`CC(C)[N+](C)(CCC(C(N)=O)(c1ccccc1)c1ccccc1)C(C)C` gave MEKK2 WT-MEK5 inactive, CRFR2-BP antag inactive, MEKK2 mut-MEK5 inactive, CRFR2-BP ag inactive, MEKK3 PB1 HTS inactive and ABCB6 inh MLPCN inactive.
For Cc1nn(Cc2c(Cl)cccc2Cl)c(Cl)c1C(=O)O the results were MEKK2 WT-MEK5 -4.0, CRFR2-BP antag inactive, MEKK2 mut-MEK5 inactive, CRFR2-BP ag inactive, MEKK3 PB1 HTS inactive and ABCB6 inh MLPCN inactive.
CCC1(NS(=O)(=O)c2ccc(N)cc2)C(=O)N(C)C(=O)N(C)C1=O was read as CRFR2-BP antag inactive, CRFR2-BP ag inactive and ABCB6 inh MLPCN inactive.
For CCn1c(O)c(C=NCCN2CCOCC2)c(=O)n(CC)c1=S the results were MEKK2 WT-MEK5 inactive, CRFR2-BP antag inactive, MEKK2 mut-MEK5 inactive, CRFR2-BP ag inactive, MEKK3 PB1 HTS inactive and ABCB6 inh MLPCN inactive.
O=C1NC(=S)NC(=O)C1Cc1ccccc1 was read as CRFR2-BP antag inactive, CRFR2-BP ag inactive and ABCB6 inh MLPCN inactive.
COC1C(C)OC(OC2CC(C)(O)Cc3cc4c(c(O)c32)C(=O)c2c(O)cc3c(c2C4=O)OC2OC3(C)C(O)C(N(C)C)C2O)C(OC)C1(C)OC (centres undefined) was read as CRFR2-BP antag inactive, CRFR2-BP ag 198.1 and ABCB6 inh MLPCN inactive.
For CC(C)OP(=O)(OC(C)C)C(O)c1cccnc1 (centres undefined) the results were MEKK2 WT-MEK5 inactive, CRFR2-BP antag inactive, MEKK2 mut-MEK5 inactive, CRFR2-BP ag inactive, MEKK3 PB1 HTS inactive and ABCB6 inh MLPCN inactive.
Screening OC(c1ccccc1)(c1ccccc1)C1CN2CCC1CC2 (centres undefined) returned MEKK2 WT-MEK5 inactive, CRFR2-BP antag inactive, MEKK2 mut-MEK5 inactive, CRFR2-BP ag inactive, MEKK3 PB1 HTS inactive and ABCB6 inh MLPCN inactive.
Screening Nc1cc(Cl)c2nonc2c1[N+](=O)[O-] returned MEKK2 WT-MEK5 inactive, CRFR2-BP antag 58.0, MEKK2 mut-MEK5 inactive, CRFR2-BP ag inactive, MEKK3 PB1 HTS inactive and ABCB6 inh MLPCN inactive.
For CC(C)OCCCNC(=O)c1c(N)n(CC2CCCO2)c2nc3ccccc3nc12 (centres undefined) the results were MEKK2 WT-MEK5 inactive, CRFR2-BP antag inactive, MEKK2 mut-MEK5 inactive, CRFR2-BP ag inactive, MEKK3 PB1 HTS inactive and ABCB6 inh MLPCN inactive.
For CC(C)c1ccc(NC(=O)CCNC(=O)N2C[C@H]3C[C@@H](C2)c2cccc(=O)n2C3)cc1 the results were MEKK2 WT-MEK5 inactive, CRFR2-BP antag inactive, MEKK2 mut-MEK5 inactive, CRFR2-BP ag inactive, MEKK3 PB1 HTS inactive and ABCB6 inh MLPCN inactive.
Screening COc1ccc(N2C(=O)NC(=O)/C(=C\c3cn(C)c4ccccc34)C2=O)cc1 returned MEKK2 WT-MEK5 inactive, CRFR2-BP antag inactive, MEKK2 mut-MEK5 inactive, CRFR2-BP ag 119.9, MEKK3 PB1 HTS inactive and ABCB6 inh MLPCN inactive.
For O=C(CCl)Nc1nccs1 the results were MEKK2 WT-MEK5 inactive, CRFR2-BP antag 62.5, MEKK2 mut-MEK5 inactive, CRFR2-BP ag inactive, MEKK3 PB1 HTS inactive and ABCB6 inh MLPCN inactive.
`COC(=O)Cn1cc(/C=C2\C(=O)NC(=O)N(c3ccc(OC)cc3)C2=O)c2ccccc21` gave MEKK2 WT-MEK5 inactive, CRFR2-BP antag inactive, MEKK2 mut-MEK5 inactive, CRFR2-BP ag 81.4, MEKK3 PB1 HTS inactive and ABCB6 inh MLPCN inactive.
`Nc1c2c(nc3ccccc13)CCN(Cc1ccccc1)C2` gave MEKK2 WT-MEK5 inactive, CRFR2-BP antag inactive, MEKK2 mut-MEK5 inactive, CRFR2-BP ag 68.8, MEKK3 PB1 HTS inactive and ABCB6 inh MLPCN inactive.
CN(C)c1ccc(/C=C/C=C/c2sc3ccccc3[n+]2C)cc1 was read as MEKK2 WT-MEK5 4.0, CRFR2-BP antag inactive, MEKK2 mut-MEK5 inactive, CRFR2-BP ag inactive, MEKK3 PB1 HTS inactive and ABCB6 inh MLPCN inactive.
`CCOc1ccc(-n2c(O)c(C=Nc3ccc(N(CC)CC)cc3)c(=O)[nH]c2=O)cc1` gave MEKK2 WT-MEK5 inactive, CRFR2-BP antag inactive, MEKK2 mut-MEK5 inactive, CRFR2-BP ag 101.7, MEKK3 PB1 HTS inactive and ABCB6 inh MLPCN inactive.
For CCn1c(O)c(C=Nc2ccc(N3CCOCC3)cc2)c(=O)n(CC)c1=S the results were MEKK2 WT-MEK5 inactive, CRFR2-BP antag inactive, MEKK2 mut-MEK5 inactive, CRFR2-BP ag 97.0, MEKK3 PB1 HTS inactive and ABCB6 inh MLPCN inactive.
For COc1cc(C=NNC(=S)Nc2ccc(S(=O)(=O)N3CCCCC3)cc2)cc(OC)c1OC the results were CRFR2-BP antag inactive, CRFR2-BP ag inactive and ABCB6 inh MLPCN inactive.
`O=c1[nH]c(=S)n(-c2ccc(Cl)cc2)c(O)c1C=Nc1ccc(N2CCOCC2)cc1` gave MEKK2 WT-MEK5 inactive, CRFR2-BP antag inactive, MEKK2 mut-MEK5 inactive, CRFR2-BP ag 52.9, MEKK3 PB1 HTS inactive and ABCB6 inh MLPCN inactive.
Screening CCn1c(O)c(C=Nc2ccc(N3CCOCC3)c(Br)c2)c(=O)n(CC)c1=S returned CRFR2-BP antag inactive, CRFR2-BP ag 99.5 and ABCB6 inh MLPCN inactive.
Screening CCN(CC)CCN=C(C)c1c(O)n(-c2ccccc2OC)c(=O)[nH]c1=O returned MEKK2 WT-MEK5 inactive, CRFR2-BP antag 86.6, MEKK2 mut-MEK5 inactive, CRFR2-BP ag inactive, MEKK3 PB1 HTS inactive and ABCB6 inh MLPCN inactive.
For CC1=C2[C@H]3OC(=O)[C@@H](C)[C@@H]3CC[C@@]2(C)C=CC1=O the results were CRFR2-BP antag inactive, CRFR2-BP ag inactive and ABCB6 inh MLPCN inactive.
Screening CC[n+]1c(/C=C/C=C/c2ccc(N(C)C)cc2)sc2ccccc21 returned MEKK2 WT-MEK5 -5.0, CRFR2-BP antag inactive, MEKK2 mut-MEK5 inactive, CRFR2-BP ag inactive, MEKK3 PB1 HTS inactive and ABCB6 inh MLPCN inactive.
Screening CC1=NCCc2c1[nH]c1cc(O)ccc21 returned CRFR2-BP antag inactive, CRFR2-BP ag 220.4 and ABCB6 inh MLPCN inactive.
